# Test: modulators of S6 phosphorylation in cells, primary screen, cell-based, A549, cytoblot, luminescence, serum-stimulated (AID 1158);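 note: serum-stimulated A549 lung adenocarcinoma cells; signal is phosphorylated S6 detected by cytoblot immunostaining with HRP secondary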
# Settings: A549 phospho-S6 cytoblot, 5 h, higher = more signal
row,SMILES,z-score
1,CN1C(=O)[C@]2(CCC(=O)OC(C)(C)C)N=C(c3ccc(OCCCO)cc3)O[C@@H]2c2ccccc21,-0.0426
2,CC(c1ccccc1)C(O)C1C=CC2C(=O)N(c3ccccc3)C(=O)C2N1Nc1ccc(C#N)cc1 (centres undefined),1.38
3,COCCOC(=O)N1C(=O)[C@@]2(c3cc(C#CCCO)ccc31)[C@H](C(=O)N1CCN(c3ncccn3)CC1)[C@H]1C(=O)O[C@H](c3ccccc3)[C@H](c3ccccc3)N1[C@@H]2c1ccc(O)cc1,0.188
4,C#CCN(C/C=C/c1ccccc1)[C@H](CO[Si](C)(C)C(C)(C)C)c1ccccc1,-0.0623
5,NCCCC[C@@H]1NC(=O)[C@H]2C[C@@H](C(=O)O)[C@@H](c3cccc(OCCO)c3)N2C1=O,-0.993
6,[N-]=[N+]=NCc1ccccc1C[C@]1(C(=O)N2CCCCC2)N=C(c2ccc(OCCCO)cc2)O[C@H]1c1ccccc1,1.38
7,CCCCC(=C=CC[C@H](O)c1ccc(OCCO)cc1)C[C@H](O)c1ccccn1,0.433
8,CN(C)C(=O)[C@@]1(CCS(=O)(=O)c2ccccc2)N=C(c2ccc(OCCCO)cc2)O[C@H]1c1ccccc1N=[N+]=[N-],-0.76
9,[N-]=[N+]=NCc1ccccc1[C@@H]1OC(c2ccc(OCCCO)cc2)=N[C@]1(Cc1ccccc1)C(=O)NCc1ccccc1,0.0369
10,O=C(NCCO)C1=C[C@H](Oc2ccccc2I)[C@@H](O)[C@H](NCc2ccc(F)cc2)C1,0.436
11,COc1ccc([Si](C)(C)[C@@H]2[C@@H](CC(=O)N(CCO)Cc3ccccc3)O[C@]3(C(=O)N(Cc4ccc(N5CCC5=O)cc4)c4ccccc43)[C@H]2C)cc1,0.838
12,O=C1NC(=O)C2C1C=CC(C(O)c1cccc(O)c1)N2Nc1ccc(Cl)cc1Cl (centres undefined),-1.22
13,CC(C)C[C@@H]1NC(=O)C([C@@H](C)OCc2ccccc2)NC(=O)[C@@]23C(=O)N[C@@H](Cc4ccccc4)C2[C@H](C)[C@@]2(C)O[C@H]2C3/C=C/CC/C=C/CNC1=O (some centres undefined),0.189
14,COc1ccc([Si](C)(C)[C@H]2[C@H](CCO)O[C@@]3(C(=O)N(Cc4ccc(N5CCOC5=O)cc4)c4ccccc43)[C@@H]2C)cc1,0.419
15,COc1ccc(CCNC(=O)[C@@]2(Sc3ccc(C)cc3)CC(=O)N(Cc3cc(C(F)(F)F)cc(C(F)(F)F)c3)[C@@H]2c2ccc(CO)cc2)cc1,0.0684
16,CCCCC(O)C1C=CC2C(=O)NC(=O)C2N1Nc1ccc(Cl)cc1Cl (centres undefined),-0.787
17,CO[C@H]1O[C@H](CO)[C@@H](OC(=O)Nc2ccc3c(c2)OCO3)[C@@H]2OC(=O)[C@@H](Cc3ccccc3)C/C=C/C[C@H](Cc3ccccc3)C(=O)O[C@@H]12,0.401
18,CN(C)C(=O)[C@]1(Cc2ccccc2CN=[N+]=[N-])N=C(c2ccc(OCCCO)cc2)O[C@@H]1c1ccccc1N=[N+]=[N-],-0.0847
19,O=C1OCCC=C[C@H]2OC34C=CCN(CCN5CCOCC5)C(=O)[C@H]3N(CCCO)C(=O)[C@@H]4C12 (some centres undefined),0.41
20,C=CCNC(=O)[C@@H]1[C@H]2C(=O)O[C@H](c3ccccc3)[C@H](c3ccccc3)N2[C@H](c2ccccc2OCCO)[C@@]12C(=O)N(C(=O)OCCOC)c1ccc(C#CCCO)cc12,0.568
21,C=CCC(OC(C)=O)[C@@H]1[C@@H](N(Cc2cccc3ccccc23)C(=O)c2cccc3ccccc23)c2cc(OCCCO)ccc2N1C(=O)Cc1ccc2ccccc2c1 (some centres undefined),0.326
22,C=C(COC)/C(=C/C[C@@H](OC(C)=O)c1ccccc1OCCO)c1cc(C(=O)OC)ccc1OC,-0.0651
23,COCC(=C=CC[C@@H](O)c1cccc(OCCO)c1)C[C@@H](O)COCc1ccccc1,1.31
24,CCCCC=C[C@@H](NC(=O)c1ccc(C(F)(F)F)cc1)c1ccccc1,-0.0311
25,COC(=O)[C@]1(CO)N=C(c2ccc(OCCCO)cc2)O[C@@H]1c1ccccc1CN=[N+]=[N-],-0.405
26,COC(=O)[C@@]1(Cc2ccc(OC)cc2)[C@H]2c3cc(C(=O)N4CCCC4)n(CCc4ccc(OC)c(Br)c4)c3C[C@H]2CN1C(=O)c1ccccc1,0.348
27,COCCOC(=O)N1C(=O)[C@@]2(c3cc(C#CCC(C(=O)OC)C(=O)OC)ccc31)[C@H](C(=O)N1CCc3cc(OC)c(OC)cc3C1)[C@H]1C(=O)O[C@H](c3ccccc3)[C@H](c3ccccc3)N1[C@@H]2c1ccc(O)cc1,-0.111
28,CCC(CC)C(O)C1C=CC2C(=O)N(C)C(=O)C2N1N1CCCCC1 (centres undefined),-1.17
29,COc1cc2c(cc1O)C(c1ccc(CN3CCCC3)cc1)N(Cc1ccc([N+](=O)[O-])o1)CC2 (centres undefined),-0.683

# — PubChem BioAssay
